In PubChem BioAssay (Tox21):
Values without a mark were called inactive. Records with an inconclusive call do not appear. A call without a number means that no potency is given here. Calls of active or inactive are those of the source. Unless noted, calls come from the whole dose curve; as a rule, active = well fitted curve in the direction sought with a large enough effect in the repeat runs; inconclusive = weak or mixed curves; inactive = no such curve, though single readings can be large; an effect the other way counts as inactive or inconclusive.

Key:
[1] = qHTS assay for small molecules that induce genotoxicity in human embryonic kidney cells expressing luciferase-tagged ATAD5 (AID 651632); note: nearly all actives have a fitted effect of over 15% in size
Procedure, shortened: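 Luminescence read-out: after 16 hr compound exposure at 37C, ATAD5-luciferase HEK293T cells received Amplite, 30 min RT, then CCD imaging. A rise in signal marks genotoxic stress.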

[2] = qHTS assay for small molecule agonists of the p53 signaling pathway - cell viability (AID 651633; calls by dose curve;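 note: p53RE-bla HCT reporter cells with a stable beta-lactamase p53 reporter; series mostly up to about 83 µM; nearly all actives have a fitted effect of over 30% in size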)
Procedure, shortened: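 Viability counter-read: CellTiter-Glo luminescence (30 min, room temperature) in the same p53RE-bla plates. These plates had been exposed to compounds for 16 h at 37 C.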

[3] = qHTS assay for small molecules that induce genotoxicity in human embryonic kidney cells expressing luciferase-tagged ATAD5 - cell viability (AID 651634; calls by dose curve; note: nearly all actives have a fitted effect of over 25% in size)
Procedure, shortened: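 HEK293T ATAD5-luc cells, 2,000/well; compound 15.5 hr, 37C/5% CO2; CellTiter-Fluor 30 min, 37C; fluorescence read.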

[4] = qHTS assay for small molecule disruptors of the mitochondrial membrane potential (AID 720635); note: potency is the fitted concentration of half-maximal effect
Procedure, shortened: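 Mitochondrial membrane potential tracked with Mito-MPS dye, red aggregates (ex 540/em 590 nm) against green monomers (ex 490/em 535 nm). Compound treatment 1 hr at 37C, dye 30 min in HepG2.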

[5] = qHTS assay to test for compound auto fluorescence at 590 nm (red) in HepG2 cells (AID 720674)
Procedure, shortened: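 1 hr compound incubation on HepG2 cells, 37 C, 5% CO2; plate read ex 540 nm / em 590 nm; intensities reported as Rose Bengal sodium equivalents.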

[6] = qHTS assay to test for compound auto fluorescence at 535 nm (green) in HepG2 cells (AID 720675)
[7] = qHTS assay to test for compound auto fluorescence at 460 nm (blue) in HEK293 cells (AID 720678); note: potency is the fitted concentration of half-maximal effect
Procedure, shortened: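 HEK293 cells (2,000/well, medium with 10% dialyzed FBS) attached 4-5 hr, then exposed to compound overnight at 37C, 5% CO2. Blue fluorescence read at 405/460 nm, with triamterene as reference fluorophore.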

[8] = qHTS assay to test for compound auto fluorescence at 590 nm (red) in HEK293 cells (AID 720679)
Procedure, shortened: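 HEK293 cells (2,000/well, 10% dialyzed FBS) attached 4-5 hr, then dosed with compound or DMSO and incubated overnight at 37C, 5% CO2. Red fluorescence read at 540/590 nm, Rose Bengal sodium as reference fluorophore.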

[9] = qHTS assay to test for compound auto fluorescence at 535 nm (green) in HEK293 cells (AID 720680)
[10] = qHTS assay to test for compound auto fluorescence at 460 nm (blue) in HEK293 cell free culture (AID 720681)
Procedure, shortened: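 Blue fluorescence (Ex 405/Em 460 nm, triamterene-equivalent) was read immediately after pin transfer of compound or DMSO into medium (DMEM, 10% FBS) without cells.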

[11] = qHTS assay to test for compound auto fluorescence at 535 nm (green) in HEK293 cell free culture (AID 720682)
Procedure, shortened: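 Fluorescein serves as the green reference fluorophore; each compound's intrinsic emission at 535 nm (excitation 485 nm) is reported as an equivalent amount of that dye, measured in serum-containing DMEM without cells.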

[12] = qHTS assay to test for compound auto fluorescence at 590 nm (red) in HEK293 cell free culture (AID 720683)
Procedure, shortened: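 Red-channel autofluorescence of compounds in culture medium (DMEM, 10% FBS), no cells, measured at 540/590 nm. Rose Bengal sodium is the reference fluorophore for equivalence.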

[13] = qHTS assay to test for compound auto fluorescence at 590 nm (red) in HepG2 cell free culture (AID 720684)
Procedure, shortened: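 Cell-free; medium MEM + 10% FBS; compound or DMSO added by pintool; read Ex 540/Em 590 nm; Rose Bengal sodium as red reference fluorophore.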

[14] = qHTS assay to test for compound auto fluorescence at 460 nm (blue) in HepG2 cell free culture (AID 720685)
Procedure, shortened: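 Cell-free plates of MEM plus 10% FBS received 23 nL compound or DMSO vehicle; blue-channel (405/460 nm) intensity scored against triamterene as reference fluorophore.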

[15] = qHTS assay to test for compound auto fluorescence at 535 nm (green) in HepG2 cell free culture (AID 720686)
[16] = qHTS assay to test for compound auto fluorescence at 460 nm (blue) in HepG2 cells (AID 720687)
Procedure, shortened: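 Blue-channel autofluorescence (Ex/Em 405/460 nm, triamterene-equivalent) was measured after 1 hr compound exposure at 37 C, 5% CO2. Cells were HepG2, plated overnight at 37 C in MEM plus 10% FBS.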

[17] = target: Glucocorticoid receptor (Homo sapiens) (UniProt P04150); test: qHTS assay to identify small molecule agonists of the glucocorticoid receptor (GR) signaling pathway (AID 720691; active = well fitted activation curve with a large enough effect in the signal ratio in the repeat runs, not every such curve was filed as active; the % refers to the signal ratio)
Procedure, shortened: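 HeLa GR-bla reporter line; cells pre-incubated 4 h, compound in DMSO 18 h at 37 C; LiveBLAzer B/G FRET substrate 2 h RT; fluorescence intensity read-out.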

[18] = target: Glucocorticoid receptor (Homo sapiens) (UniProt P04150); test: qHTS assay to identify small molecule antagonists of the glucocorticoid receptor (GR) signaling pathway (AID 720692; active = well fitted inhibition curve with a large enough effect in the signal ratio in the repeat runs, not every such curve was filed as active; the % refers to the signal ratio)
Procedure, shortened: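 Read-out: beta-lactamase FRET substrate fluorescence, 2 h at room temperature, in HeLa cells stably carrying a GRE-driven bla reporter. Compounds were co-incubated with 5 nM dexamethasone agonist (final) for 18 h at 37 C.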

[19] = qHTS assay for small molecule disruptors of the mitochondrial membrane potential - cell viability (AID 720634; calls by dose curve;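 note: human HepG2 liver cancer cells; series mostly up to about 83 µM; nearly all actives have a fitted effect of over 20% in size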)
Procedure, shortened: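 Luminescence from CellTiter-Glo (ATP content) gave viability in HepG2 cells, read in the same wells as the MMP dye assay after 1 hr compound exposure at 37 C.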
Tags give direction and shape of the fitted curve or compound fluorescence and quenching.

Sequence of Glucocorticoid receptor (Homo sapiens) (P04150 whole entry, looked up): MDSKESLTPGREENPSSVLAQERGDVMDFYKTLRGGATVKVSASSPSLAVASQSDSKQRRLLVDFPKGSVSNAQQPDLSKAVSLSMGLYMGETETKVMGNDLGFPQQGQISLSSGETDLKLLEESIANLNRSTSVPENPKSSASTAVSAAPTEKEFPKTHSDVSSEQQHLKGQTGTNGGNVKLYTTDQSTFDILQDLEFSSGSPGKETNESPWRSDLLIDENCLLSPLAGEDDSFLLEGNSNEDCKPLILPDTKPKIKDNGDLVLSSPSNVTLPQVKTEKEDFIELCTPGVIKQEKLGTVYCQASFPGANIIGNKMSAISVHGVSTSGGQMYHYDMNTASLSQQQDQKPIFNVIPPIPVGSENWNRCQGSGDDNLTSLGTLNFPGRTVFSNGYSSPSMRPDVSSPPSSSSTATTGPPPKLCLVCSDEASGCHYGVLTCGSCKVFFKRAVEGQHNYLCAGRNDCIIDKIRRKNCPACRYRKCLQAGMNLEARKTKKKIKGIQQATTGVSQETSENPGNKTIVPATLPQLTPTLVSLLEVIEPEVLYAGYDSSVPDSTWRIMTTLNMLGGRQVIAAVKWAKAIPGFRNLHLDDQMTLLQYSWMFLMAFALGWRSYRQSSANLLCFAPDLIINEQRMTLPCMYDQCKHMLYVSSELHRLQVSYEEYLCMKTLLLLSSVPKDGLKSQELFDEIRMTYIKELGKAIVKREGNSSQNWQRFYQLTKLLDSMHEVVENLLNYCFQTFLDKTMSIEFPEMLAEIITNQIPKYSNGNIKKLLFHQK

Compound: CCCCCCCCCCCCSCCOCCO
- Potency [1]: inactive
- Potency [2]: inactive
- Potency [3]: inactive
- Potency [4]: inactive
- outcome [5]: inactive
- outcome [6]: inactive
- Potency [7]: inactive
- outcome [8]: inactive
- outcome [9]: inactive
- Potency [10]: inactive
- outcome [11]: inactive
- outcome [12]: inactive
- outcome [13]: inactive
- outcome [14]: inactive
- outcome [15]: inactive
- outcome [16]: inactive
- Potency [17]: inactive
- Potency [18]: inactive

Compound: COc1ccc(CN(CCN(C)C)c2ncccn2)cc1
- Potency [2]: inactive
- Potency [3]: inactive
- Potency [19]: inactive
- outcome [5]: inactive
- outcome [6]: inactive
- outcome [8]: inactive
- outcome [9]: inactive
- Potency [10]: inactive
- outcome [11]: inactive
- outcome [13]: inactive
- outcome [14]: inactive
- outcome [15]: inactive
- outcome [16]: inactive
- Potency [17]: inactive
- Potency [18]: inactive

Compound: CC(O)CN (stereo unspecified)
- Potency [1]: inactive
- Potency [2]: inactive
- Potency [3]: inactive
- outcome [5]: inactive
- Potency [7]: inactive
- outcome [8]: inactive
- outcome [9]: inactive
- Potency [10]: inactive
- outcome [11]: inactive
- outcome [12]: inactive
- outcome [13]: inactive
- outcome [15]: inactive
- outcome [16]: inactive
- Potency [17]: inactive
- Potency [18]: inactive

Compound: CC(C)=CCC[C@H](C)CCO
- Potency [1]: inactive
- Potency [3]: inactive
- Potency [19]: inactive
- outcome [5]: inactive
- Potency [7]: inactive
- outcome [8]: inactive
- outcome [9]: inactive
- Potency [10]: inactive
- outcome [11]: inactive
- outcome [12]: inactive
- outcome [13]: inactive
- outcome [14]: inactive
- outcome [15]: inactive

Compound: CC1=C(C)C(=O)C(CCCCC#CCCCC#CCO)=C(C)C1=O
- Potency [2]: inactive
- Potency [3]: inactive
- Potency [19]: inactive
- outcome [5]: inactive
- outcome [6]: inactive
- Potency [7]: inactive
- outcome [8]: inactive
- outcome [9]: inactive
- Potency [10]: inactive
- outcome [11]: inactive
- outcome [12]: inactive
- outcome [13]: inactive
- outcome [14]: inactive
- outcome [15]: inactive
- Potency [18]: inactive

Compound: O=C1c2ccccc2C(=O)c2c1ccc(O)c2O
- Potency [1]: inactive
- Potency [2]: inactive
- Potency [4]: 9.44 µM (active)
- outcome [5]: inactive
- outcome [6]: inactive
- Potency [7]: inactive
- outcome [8]: inactive
- outcome [9]: inactive
- Potency [10]: inactive
- outcome [11]: inactive
- outcome [12]: inactive
- outcome [13]: inactive
- outcome [14]: inactive
- outcome [15]: inactive
- outcome [16]: inactive

Compound: CC[C@H](NC(C)C)[C@H](O)c1ccc(O)c2[nH]c(=O)ccc12
- Potency [2]: inactive
- Potency [3]: inactive
- Potency [19]: inactive
- Potency [4]: inactive
- outcome [5]: inactive
- outcome [6]: inactive
- Potency [7]: 11.2 µM [fluorescent] (active)
- outcome [8]: inactive
- outcome [9]: inactive
- outcome [11]: inactive
- outcome [12]: inactive
- outcome [13]: inactive
- outcome [14]: inactive
- outcome [15]: inactive
- outcome [16]: inactive
- Potency [17]: inactive
- Potency [18]: inactive

Compound: Cc1nc2sccn2c(=O)c1CCN1CCC(=C(c2ccc(F)cc2)c2ccc(F)cc2)CC1
- Potency [1]: inactive
- Potency [3]: inactive
- outcome [5]: inactive
- Potency [7]: inactive
- outcome [8]: inactive
- outcome [9]: inactive
- Potency [10]: inactive
- outcome [11]: inactive
- outcome [12]: inactive
- outcome [13]: inactive
- outcome [14]: inactive
- outcome [15]: inactive

Compound: O=C(NC1CCN(CCc2c[nH]c3ccccc23)CC1)c1ccccc1
- Potency [1]: inactive
- Potency [3]: inactive
- outcome [5]: inactive
- outcome [6]: inactive
- outcome [8]: inactive
- outcome [9]: inactive
- outcome [11]: inactive
- outcome [12]: inactive
- outcome [13]: inactive
- outcome [15]: inactive
- outcome [16]: inactive

Compound: COc1ccc(/C=C/c2cc(OC)cc(=O)o2)cc1
- Potency [2]: inactive
- Potency [3]: inactive
- Potency [19]: inactive
- Potency [4]: inactive
- outcome [5]: inactive
- outcome [6]: inactive
- Potency [7]: inactive
- outcome [8]: inactive
- outcome [9]: inactive
- outcome [11]: inactive
- outcome [12]: inactive
- outcome [13]: inactive
- outcome [14]: inactive
- outcome [15]: inactive
- outcome [16]: inactive
